# Laboratory results taken from PubChem BioAssay (EPA / NIEHS).
# Several values for one entry are separate records, joined by “and”; a condition that tells them apart may be missing. Equal entries are not always repeated. Records with an inconclusive call do not appear. Activity calls are given as the source filed them. Rule for the calls: active = hit-call score of the fitted dose curve at least 0.9, where 1 is the maximum; inconclusive = response in the unintended direction; inactive = score below 0.9.
# Key:
# NCBI gene 24521 = test: NVS_IC_rKATPCh: NovaScreen (NVS) Ion Channel Assay for rat Potassium Channel, ATP-Sensitive (KATPCh) (AID 2283319)
# Outline: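 Primary duplicate screen at 25 uM, then singleton concentration series to 50 uM maximum, in a rat cortex membrane radioligand displacement assay. Binding measured by filtration and scintillation 2 h post-dose; DMSO baseline.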
# [1] = molecular target: rat Gamma-Aminobutyric Acid Type A Receptor, Non-Selective (GABAR-NonSelective), Gabra1 (gene 29705) (UniProt P62813); test: NVS_LGIC_rGABAR_NonSelective: NovaScreen (NVS) Ligand-Gated Ion Channel Assay for rat Gamma-Aminobutyric Acid Type A Receptor, Non-Selective (GABAR-NonSelective) (AID 2283326)
# Outline: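 Compounds were first screened in duplicate at 25 uM, with actives run as singleton concentration series (max 50 uM). Binding of a radioligand to rat whole-brain GABA-A preparation was measured by filtration and scintillation counting after 1 h, DMSO baseline.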
# [2] = NVS_IC_rCaDHPRCh_L: NovaScreen (NVS) Ion Channel Assay for rat Calcium Channel, Type L, Dihydropyridine Site (CaDHPRCh_L) (AID 2283320)
# Method: NVS_IC_rCaDHPRCh_L is a biochemical, single-readout assay that uses extracted gene-proteins from Rat cortical membranes in a tissue-based cell-free assay. Measurements were taken 1 hour after chemical dosing in a 48-well plate.NVS_IC_rCaDHPRCh_L is one of one assay component(s) measured or calculated from the NVS_IC_rCaDHPRCh_L assay. It is designed to make measurements of radioligand binding, a form of binding reporter, as detected with scintillation counting signals by Filter-based radiodetection technology.Data from the assay component NVS_IC_rCaDHPRCh_L was analyzed into 1 assay endpoint. This assay endpoint, NVS_IC_rCaDHPRCh_L, was analyzed in the positive analysis fitting direction relative to DMSO as the negative control and baseline of activity. Using a type of binding reporter, loss-of-signal activity can be used to understand changes in the binding as they relate to the gene Cacna1a. Furthermore, this assay endpoint can be referred to as a primary readout, because the performed assay has only produced 1 assay endpoint. To generalize the intended target to other relatable targets, this assay endpoint is annotated to the ion channel intended target family, where the subfamily is calcium channel. […]
# [3] = molecular target: Sodium channel protein type 1 subunit alpha (Rattus norvegicus) (UniProt P04774); test: NVS_IC_rNaCh_site2: NovaScreen (NVS) Ion Channel Assay for rat Sodium Channel, Site 2 (NaCh) (AID 2283322);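 note: hit means loss of radioligand binding signal relative to DMSO so AC50 marks displacement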
# Outline: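 Initial duplicate single-point testing at 25 uM, followed by concentration-response runs for actives. Binding of radioligand to rat forebrain membranes quantified after 1 h via filter-based radiodetection.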
# [4] = molecular target: rat Thyrotropin Releasing Hormone Receptor (TRH), Trhr (gene 25570) (UniProt Q01717); test: NVS_GPCR_rTRH: NovaScreen (NVS) G Protein-Coupled Receptor Assay for rat Thyrotropin Releasing Hormone Receptor (TRH) (AID 2283329);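 note: hit means lower bound tracer signal versus DMSO baseline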
# Outline: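 Cell-free radioligand binding on rat forebrain membranes; bound tracer measured by filter-based scintillation counting 4 hours after dosing. Loss of signal versus DMSO baseline indicates displacement; primary screen at 25 uM in duplicate, actives then run in concentration series.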
# [5] = molecular target: human Peripheral-type Benzodiazepine Receptor (PBR), TSPO (gene 706) (UniProt P30536); test: NVS_MP_hPBR: NovaScreen (NVS) Membrane Protein Assay for human Peripheral-type Benzodiazepine Receptor (PBR) (AID 2283331);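 note: hits reduce radioligand binding relative to DMSO baseline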
# Outline: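 Using human colon-derived membranes, this one-endpoint binding test reads radioligand loss by scintillation after 1 h. Screening started at 25 uM in duplicate, with positive and negative controls on every plate, and actives moved to dose series.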
# [6] = molecular target: rat Opioid Receptor, Non-selective Binding, Oprm1 (gene 25601) (UniProt P33535); test: NVS_GPCR_rOpiate_NonSelective: NovaScreen (NVS) G Protein-Coupled Receptor Assay for rat Opioid Receptor, Non-selective Binding (AID 2283318)
# Outline: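 Filter-based radioligand displacement using rat forebrain membrane preparations, measured 1.5 h post-dosing. Single-concentration duplicate screen at 25 uM, follow-up in concentration series; activity taken as signal loss relative to DMSO.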
# [7] = molecular target: rat Neonicotinoid receptor (NNR), Chrna7 (gene 25302) (UniProt Q05941); test: NVS_LGIC_rNNR_BungSens: NovaScreen (NVS) Ligand-Gated Ion Channel Assay for rat Neonicotinoid receptor (NNR) (AID 2283315)
# Outline: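 Rat cortical membrane preparation incubated 2.5 h with tritiated or iodinated radioligand and test chemical. Bound radioactivity was filtered and counted by scintillation, and displacement was analysed against DMSO.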
# [8] = molecular target: rat Vasopressin 1 Receptor (V1), Avpr1a (gene 25107) (UniProt P30560); test: NVS_GPCR_rV1: NovaScreen (NVS) G Protein-Coupled Receptor Assay for rat Vasopressin 1 Receptor (V1) (AID 2283316)
# Method: (§1) NVS_GPCR_rV1 is a biochemical, single-readout assay that uses extracted gene-proteins from Rat liver membranes in a tissue-based cell-free assay. Measurements were taken 1.5 hours after chemical dosing in a 48-well plate.NVS_GPCR_rV1 is one of one assay component(s) measured or calculated from the NVS_GPCR_rV1 assay. It is designed to make measurements of radioligand binding, a form of binding reporter, as detected with scintillation counting signals by Filter-based radiodetection technology.Data from the assay component NVS_GPCR_rV1 was analyzed into 1 assay endpoint. This assay endpoint, NVS_GPCR_rV1, was analyzed in the positive analysis fitting direction relative to DMSO as the negative control and baseline of activity. […] Furthermore, this assay endpoint can be referred to as a primary readout, because the performed assay has only produced 1 assay endpoint. […]
# (§2) Binding assays used specific radioligands (tritiated, iodinated) with non-radioactive competitive displacement ligands in agonist or antagonist protocols (as indicated) and various reference compounds and inhibitors to titrate specific binding to receptors and transporters. Most enzyme assays (CYPs, kinases, phosphatases, proteases, HDACs) used recombinant protein and specific substrates (fluorescence mostly, some colorimetric and radioactive) and inhibitors, followed by a biochemical separation of substrate and product. […]
# [9] = molecular target: human Serotonin, 5-Hydroxytryptamine Receptor 3 (5HT3), HTR3A (gene 3359) (UniProt P46098); test: NVS_LGIC_h5HT3: NovaScreen (NVS) Ligand-Gated Ion Channel Assay for human Serotonin, 5-Hydroxytryptamine Receptor 3 (5HT3) (AID 2283325)
# Method: as §1, with “NVS_LGIC_h5HT3” for “NVS_GPCR_rV1”, “HEK293” for “Rat liver membranes”, “a” for “a tissue-based”, “1 hour” for “1.5 hours”, “96-well plate.NVS_LGIC_h5HT3” for “48-well plate.NVS_GPCR_rV1”, “NVS_LGIC_h5HT3,” for “NVS_GPCR_rV1,”
# as §2
# Chain of rat Thyrotropin Releasing Hormone Receptor (TRH), Trhr (gene 25570) (Q01717 whole entry, looked up): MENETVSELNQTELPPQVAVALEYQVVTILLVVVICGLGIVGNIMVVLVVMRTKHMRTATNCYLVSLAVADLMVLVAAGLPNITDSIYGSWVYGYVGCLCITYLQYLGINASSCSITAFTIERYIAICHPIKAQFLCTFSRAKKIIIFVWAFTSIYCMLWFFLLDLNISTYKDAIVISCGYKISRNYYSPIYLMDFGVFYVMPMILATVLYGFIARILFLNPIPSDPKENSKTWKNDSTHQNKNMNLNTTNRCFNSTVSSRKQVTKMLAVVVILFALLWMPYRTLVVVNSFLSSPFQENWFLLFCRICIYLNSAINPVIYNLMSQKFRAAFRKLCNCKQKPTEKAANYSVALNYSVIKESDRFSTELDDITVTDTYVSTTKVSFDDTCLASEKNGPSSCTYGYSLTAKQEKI
# Chain of human Peripheral-type Benzodiazepine Receptor (PBR), TSPO (gene 706) (P30536 whole entry, looked up): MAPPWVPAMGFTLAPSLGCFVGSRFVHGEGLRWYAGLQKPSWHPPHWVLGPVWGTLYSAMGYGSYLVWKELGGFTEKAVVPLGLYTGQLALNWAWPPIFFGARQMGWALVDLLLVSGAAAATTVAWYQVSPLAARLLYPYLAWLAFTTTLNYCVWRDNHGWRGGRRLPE
# Chain of rat Neonicotinoid receptor (NNR), Chrna7 (gene 25302) (Q05941 whole entry, looked up): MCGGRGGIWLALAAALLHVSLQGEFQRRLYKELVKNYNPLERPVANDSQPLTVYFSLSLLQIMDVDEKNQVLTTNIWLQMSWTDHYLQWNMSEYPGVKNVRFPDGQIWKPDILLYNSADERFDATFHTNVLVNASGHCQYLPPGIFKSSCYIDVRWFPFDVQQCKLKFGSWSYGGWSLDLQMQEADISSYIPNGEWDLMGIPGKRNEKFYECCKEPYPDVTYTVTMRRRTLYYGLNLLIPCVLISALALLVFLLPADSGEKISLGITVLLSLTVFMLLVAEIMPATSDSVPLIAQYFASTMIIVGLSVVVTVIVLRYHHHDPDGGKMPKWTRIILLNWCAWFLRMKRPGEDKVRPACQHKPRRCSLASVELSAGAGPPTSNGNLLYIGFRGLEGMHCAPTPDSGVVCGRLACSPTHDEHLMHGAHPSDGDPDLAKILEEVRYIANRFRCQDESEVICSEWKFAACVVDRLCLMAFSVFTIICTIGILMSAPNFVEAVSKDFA
# Chain of rat Gamma-Aminobutyric Acid Type A Receptor, Non-Selective (GABAR-NonSelective), Gabra1 (gene 29705) (P62813 whole entry, looked up): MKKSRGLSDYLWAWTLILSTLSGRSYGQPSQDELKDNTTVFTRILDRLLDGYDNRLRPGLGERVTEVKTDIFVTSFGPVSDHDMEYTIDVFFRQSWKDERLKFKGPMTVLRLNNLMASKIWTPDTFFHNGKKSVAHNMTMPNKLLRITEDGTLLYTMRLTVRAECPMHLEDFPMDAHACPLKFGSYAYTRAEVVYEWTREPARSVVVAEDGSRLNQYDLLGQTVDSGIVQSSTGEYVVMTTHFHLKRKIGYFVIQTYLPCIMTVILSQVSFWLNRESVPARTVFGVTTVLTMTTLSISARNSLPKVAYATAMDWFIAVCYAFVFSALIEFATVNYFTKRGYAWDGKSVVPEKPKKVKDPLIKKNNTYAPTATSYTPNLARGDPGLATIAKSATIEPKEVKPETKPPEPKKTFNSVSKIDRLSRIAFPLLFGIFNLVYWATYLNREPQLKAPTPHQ
# Chain of rat Opioid Receptor, Non-selective Binding, Oprm1 (gene 25601) (P33535 whole entry, looked up): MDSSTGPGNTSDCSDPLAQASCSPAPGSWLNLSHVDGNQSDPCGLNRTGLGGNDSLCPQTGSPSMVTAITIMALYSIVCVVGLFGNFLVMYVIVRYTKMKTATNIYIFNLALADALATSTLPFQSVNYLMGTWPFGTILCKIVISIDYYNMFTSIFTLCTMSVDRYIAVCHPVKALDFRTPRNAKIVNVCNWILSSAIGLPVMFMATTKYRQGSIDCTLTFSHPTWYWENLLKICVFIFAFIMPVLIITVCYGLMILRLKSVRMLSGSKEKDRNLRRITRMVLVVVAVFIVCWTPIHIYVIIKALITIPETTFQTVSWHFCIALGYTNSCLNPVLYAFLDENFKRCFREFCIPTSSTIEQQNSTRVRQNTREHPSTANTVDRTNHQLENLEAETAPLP
# Chain of rat Vasopressin 1 Receptor (V1), Avpr1a (gene 25107) (P30560 whole entry, looked up): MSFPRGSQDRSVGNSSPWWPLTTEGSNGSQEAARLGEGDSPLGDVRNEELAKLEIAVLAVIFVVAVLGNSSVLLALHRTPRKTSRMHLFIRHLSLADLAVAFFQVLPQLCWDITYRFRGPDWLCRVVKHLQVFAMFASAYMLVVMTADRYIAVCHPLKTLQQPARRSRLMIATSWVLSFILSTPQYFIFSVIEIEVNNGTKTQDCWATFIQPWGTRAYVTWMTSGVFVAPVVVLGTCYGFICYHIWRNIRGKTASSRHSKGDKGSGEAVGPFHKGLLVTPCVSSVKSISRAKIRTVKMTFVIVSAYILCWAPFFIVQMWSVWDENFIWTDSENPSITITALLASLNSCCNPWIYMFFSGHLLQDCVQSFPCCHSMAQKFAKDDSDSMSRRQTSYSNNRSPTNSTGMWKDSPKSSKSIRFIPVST
# Chain of human Serotonin, 5-Hydroxytryptamine Receptor 3 (5HT3), HTR3A (gene 3359) (P46098 whole entry, looked up): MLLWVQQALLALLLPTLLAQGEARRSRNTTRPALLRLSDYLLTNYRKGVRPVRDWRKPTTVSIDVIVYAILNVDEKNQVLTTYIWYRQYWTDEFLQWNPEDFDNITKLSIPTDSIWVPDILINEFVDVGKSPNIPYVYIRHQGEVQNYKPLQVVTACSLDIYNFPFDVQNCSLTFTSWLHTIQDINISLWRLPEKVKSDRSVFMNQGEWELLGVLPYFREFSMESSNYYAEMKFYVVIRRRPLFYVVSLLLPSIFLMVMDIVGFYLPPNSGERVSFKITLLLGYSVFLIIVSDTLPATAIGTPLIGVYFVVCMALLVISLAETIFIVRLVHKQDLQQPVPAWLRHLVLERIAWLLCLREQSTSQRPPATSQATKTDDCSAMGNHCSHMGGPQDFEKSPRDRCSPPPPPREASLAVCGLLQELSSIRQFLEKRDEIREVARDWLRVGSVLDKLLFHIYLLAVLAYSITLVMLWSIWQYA
structure (smiles),measurement,setting,value
CCCCCCCCCCCCOS(=O)(=O)O,outcome,NCBI gene 24521,inactive
same,AC50,[1],5.96 µM (active)
O=C(CCCN1CCC(O)(c2ccc(Cl)cc2)CC1)c1ccc(F)cc1,AC50,[2],3.15 µM (active)
same,AC50,[3],0.376 µM (active)
COc1cc([N+](=O)[O-])ccc1N,outcome,[4],inactive
CCOC(=O)CN[C@@H](C(=O)N1CC[C@H]1C(=O)NCc1ccc(/C(N)=N/O)cc1)C1CCCCC1,AC50,[3],0.00287 µM (active)
same,AC50,[5],1.25 µM (active)
CN(C)c1ccc(C(=C2C=CC(=[N+](C)C)C=C2)c2ccccc2)cc1,AC50,[3],860 nM (active) and 5.04 µM (active)
same,AC50,[5],1.29 µM (active) and 1.63 µM (active)
CCCCCCCCCCCCCCCCCC[N+](C)(C)Cc1ccccc1,outcome,[3],inactive
same,outcome,[5],inactive
CCCCCc1ccc(O)cc1,AC50,[3],1.07 µM (active)
same,AC50,[5],25 µM (active)
N=C(N)c1ccc(OCCCCCOc2ccc(C(=N)N)cc2)cc1,AC50,[6],5.6 µM (active)
same,outcome,NCBI gene 24521,inactive
same,AC50,[3],16.1 µM (active)
same,outcome,[1],inactive
C/C=C/C(=O)C1=C(C)CCCC1(C)C,AC50,[5],10.8 µM (active)
Cc1ccc(C)c(S(=O)(=O)O)c1,AC50,[4],0.194 µM (active)
CCCCc1oc2ccccc2c1C(=O)c1cc(I)c(OCCN(CC)CC)c(I)c1,AC50,[2],0.772 µM (active)
same,AC50,[3],1.67 µM (active)
same,AC50,[5],5.22 µM (active)
CCCCCCC(C)(C)C(=O)O,outcome,[4],inactive
CN(C)CCOC(c1ccccc1)c1ccccc1,AC50,[6],7 µM (active)
same,AC50,[3],3.25 µM (active)
CN(Cc1cnc2nc(N)nc(N)c2n1)c1ccc(C(=O)N[C@@H](CCC(=O)O)C(=O)O)cc1,outcome,[3],inactive
same,outcome,[5],inactive
O=C(NCc1ncc(C(F)(F)F)cc1Cl)c1c(Cl)cccc1Cl,AC50,[5],0.00396 µM (active)
CC1CNCC(C)O1 (stereo not drawn),AC50,[7],25 µM (active)
CS(=O)(=O)c1ccc([C@@H](CC2CCCC2)C(=O)Nc2cnccn2)cc1Cl,outcome,[8],inactive
same,outcome,[4],inactive
CCCCc1ccc2ccccc2c1S(=O)(=O)O,outcome,[4],inactive
O=C(O)c1cccc(C(=O)O)n1,outcome,[4],inactive
CCc1ccccc1O,outcome,[4],inactive
NC(=NCCCCCCN=C(N)/N=C(\N)Nc1ccc(Cl)cc1)/N=C(\N)Nc1ccc(Cl)cc1,AC50,[7],38.3 µM (active)
same,outcome,[3],inactive
same,AC50,[5],10.3 µM (active)
CCCCC(CC)C(=O)O (stereo not drawn),outcome,[9],inactive
CCCCC(CC)C(=O)OCCOCCOCCOCCOC(=O)C(CC)CCCC (stereo not drawn),AC50,[5],15.8 µM (active)
CC(C)c1c(C(=O)Nc2ccccc2)c(-c2ccccc2)c(-c2ccc(F)cc2)n1CC[C@@H](O)C[C@@H](O)CC(=O)O,AC50,[5],11.2 µM (active)
CCc1cccc(CC)c1N(COC)C(=O)CS(=O)(=O)O,outcome,[3],inactive
Cc1ccc(S(=O)(=O)O)cc1,AC50,[4],0.167 µM (active)
C=CC(=O)OCCN(CC)CC,outcome,[3],inactive
Clc1ccc(Nc2nnc(Cc3ccncc3)c3ccccc23)cc1,AC50,[3],2.08 µM (active)
same,AC50,[5],1.95 µM (active)
NCCN,outcome,[4],inactive
Cc1cc(C(=C2C=CC(=Nc3ccc(S(=O)(=O)O)cc3)C=C2)c2ccc(Nc3ccc(S(=O)(=O)O)cc3)cc2)cc(S(=O)(=O)O)c1N,outcome,[4],inactive
CCCCCC(C)OC(=O)COc1ccc(Cl)c2cccnc12 (stereo not drawn),AC50,[5],4.96 µM (active)
